Values without a mark were called inactive. The call rests on the fitted dose curve; in most records, active means well fitted curve in the direction sought with a large enough effect; inconclusive means small, poorly fitted or top-dose-only effect, or another doubt; inactive means no such curve, though single readings can be large or run the other way.
Molecular target: Hexokinase-4 (Homo sapiens) + Glucokinase regulatory protein (Homo sapiens) (UniProt P35557+Q14397)
Assay: qHTS assay for inhibitors of recombinant human GCK-GKRP interaction: HTRF assay (AID 743207);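 further: 0% = DMSO with GCK present and -100% = DMSO wells lacking GCK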
Conditions: recombinant GCK-GKRP HTRF binding, 60 min, with sorbitol-6-phosphate; series mostly up to 57.5 µM; activity change, negative = inhibition: at the top concentration
From the text: Glucokinase (GCK) is a glucose sensor in hepatocytes and pancreatic beta-cells. Hepatic GCK is regulated by glucokinase regulatory protein (GKRP), which is predominantly localized to the liver. GKRP binds to GCK inhibiting its activity in the fasting state while in the presence of glucose the GKRP is displaced. There is an additional layer of regulation by fructose 1-phosphate and fructose 6-phosphate, which inhibit and enhance the GCK-GKRP interaction, respectively. GCK plays a role in glucose homeostasis and there is an interest in the development of strategies to activate GCK to lower blood glucose levels in type 2 diabetes. To date the majority of effort has focused on direct activation of GCK and the assays developed herein look to activate GCK by inhibiting its binding to GKRP. A compound that inhibits the interaction of GCK with GKRP could be important for the treatment of diabetes and can also be used as a tool compound to further elucidate GCK-GKRP biology. To that end, we have developed an HTS biochemical assay using HTRF technology for to interrogate the GCK-GKRP interaction. This assay was screened against a small compound library to look for modulators of activity.
3 uL of 5 nM GST-GCK and 5 nM FLAG-GKRP proteins with 2 uM S6P (columns 1-2, 4-48; Millipore, Billerica, MA) are dispensed into Greiner, white solid-bottom 1536-well assay plates; columns 3 receive buffer without GCK as a control for maximum inhibition. Buffer contains 2 mM MgCl2, 25 mM KCl, 25 mM Hepes, 1 mM DTT, 0.1% Tween 20 and 0.025% BSA and the pH was adjusted to 7.1. Compounds (23 nL) are then transferred via Kalypsys pin tool equipped with 1536-pin array (10 nL slotted pins, V&P Scientific, San Diego, CA). The library compounds are in columns 5-48 and columns 1-4 serve as controls with DMSO in columns 1 and 3 and 26 mM 1:1.5 fold serial of gluckokinase activator (GKA-EMD) in column 2 and 26 mM of the glucokinase activator (GKA-EMD) in column 4. Following addition of compound, 1 uL of detection antibodies (anti-Flag XL 665 and anti-GST K in reconstitution buffer from Cisbio, Bedford, MA; 0.7 ng/well and 0.0945 ng/well, respectively) is added, and the mixture is allowed to equilibrate for 60 minutes at room temperature. Data are normalized to DMSO-treated control columns with (maximum signal) and without (minimum signal) enzyme. Plates were read on an Envision plate reader (PerkinElmer, Shelton, CT, USA) with excitation at 320 nm and dual-wavelength detection at the Fret donor wavelength (615 nm) and the FRET acceptor wavelength (665 nm).

Sequence of Hexokinase-4 (Homo sapiens) + Glucokinase regulatory protein (Homo sapiens) (P35557 whole entry, looked up): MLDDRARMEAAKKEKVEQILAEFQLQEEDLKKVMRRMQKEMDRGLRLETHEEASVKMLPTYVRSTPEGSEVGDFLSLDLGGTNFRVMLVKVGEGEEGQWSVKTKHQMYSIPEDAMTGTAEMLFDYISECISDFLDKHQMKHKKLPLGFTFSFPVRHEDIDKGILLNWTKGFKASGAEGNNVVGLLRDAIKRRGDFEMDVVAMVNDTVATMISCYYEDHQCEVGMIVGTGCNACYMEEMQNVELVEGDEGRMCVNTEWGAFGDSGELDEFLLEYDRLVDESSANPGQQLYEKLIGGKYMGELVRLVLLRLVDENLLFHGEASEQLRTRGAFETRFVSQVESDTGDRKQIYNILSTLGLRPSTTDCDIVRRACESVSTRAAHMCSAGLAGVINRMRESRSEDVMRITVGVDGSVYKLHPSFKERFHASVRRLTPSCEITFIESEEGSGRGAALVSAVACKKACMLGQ
Sequence of Hexokinase-4 (Homo sapiens) + Glucokinase regulatory protein (Homo sapiens) (Q14397 whole entry, looked up): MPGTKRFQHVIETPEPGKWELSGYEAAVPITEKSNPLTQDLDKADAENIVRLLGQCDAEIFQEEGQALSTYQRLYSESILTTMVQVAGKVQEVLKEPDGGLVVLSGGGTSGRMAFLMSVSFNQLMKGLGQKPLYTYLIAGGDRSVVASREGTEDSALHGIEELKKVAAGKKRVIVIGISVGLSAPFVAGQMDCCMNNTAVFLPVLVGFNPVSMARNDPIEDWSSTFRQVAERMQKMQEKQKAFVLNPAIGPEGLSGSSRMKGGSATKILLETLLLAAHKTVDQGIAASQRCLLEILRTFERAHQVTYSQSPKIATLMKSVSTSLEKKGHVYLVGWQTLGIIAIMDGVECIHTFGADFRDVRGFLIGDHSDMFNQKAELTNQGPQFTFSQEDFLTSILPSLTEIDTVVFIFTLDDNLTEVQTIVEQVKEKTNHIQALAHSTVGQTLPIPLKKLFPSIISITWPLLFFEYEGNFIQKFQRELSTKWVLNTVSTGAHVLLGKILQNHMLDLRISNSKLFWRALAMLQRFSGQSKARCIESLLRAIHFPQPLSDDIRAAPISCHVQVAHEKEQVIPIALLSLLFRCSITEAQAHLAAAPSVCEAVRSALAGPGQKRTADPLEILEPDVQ

SMILES | activity change, negative = inhibition
CCNC(=O)N1CCN(CCCC(c2ccc(F)cc2)c2ccc(F)cc2)CC1 | -4.57%
O=C(CCCN1CCC(O)(c2cccc(C(F)(F)F)c2)CC1)c1ccc(F)cc1 | 11.5%
CCCOc1ccccc1-c1nc2n[nH]nc2c(=O)[nH]1 | -7.35%
O=C(CCNNC(=O)c1ccncc1)NCc1ccccc1 | -0.287%
COC(=O)[C@@H](N)Cc1ccc(O)c(O)c1 | -11.9%
CCN1CCc2nc(N)oc2CC1 | 9.71%
Cc1nc2ccccn2c(=O)c1CCN1CCC(C(=O)c2ccc(F)cc2)CC1 | 3.18%
CC(=O)Oc1cc(C(C)C)c(OCCN(C)C)cc1C | 3.07%
CCCCNC(=O)NS(=O)(=O)c1ccc(C)cc1 | -6.1%
COCCCC/C(=N\OCCN)c1ccc(C(F)(F)F)cc1 | 6.85%
NC(N)=NC(=O)Cc1c(Cl)cccc1Cl | -9.75%
C[C@@H](O)[C@H]1C(=O)N2C(C(=O)O)=C(SCCN=CN)C[C@H]12 | -0.889%
C=CCc1ccccc1OCC(O)CNC(C)C (stereo not given) | 7.79%
CCOC(=O)C1=C(C)NC(C)=C(C(=O)OC)C1c1cccc(Cl)c1Cl (stereo not given) | -4%
CC(N=C(NC#N)Nc1ccncc1)C(C)(C)C (stereo not given) | -4.49%
CCCCNc1ccc(C(=O)OCCN(C)C)cc1 | -2.65%
c1ccc2c(c1)CCCC2C1=NCCN1 (stereo not given) | 3.41%
FC(F)(F)c1ccccc1-n1ccnc1 | 10.5%
CC(C(=O)O)c1ccc(CC2CCCC2=O)cc1 (stereo not given) | -5.54%
CCC(=O)c1ccc2c(c1)N(CCCN(C)C)c1ccccc1S2 | -0.348%

SMILES | activity change, negative = inhibition
C[C@]12CC[C@@H]3c4ccc(O)cc4C[C@@H](CCCCCCCCCS(=O)CCCC(F)(F)C(F)(F)F)[C@H]3[C@@H]1CC[C@@H]2O (stereo not given in full) | -1.47%
CCn1ccnc1CC1COc2ccccc2O1 (stereo not given) | -9.42%
Fc1ccc(C(c2ccc(F)cc2)N2CCN(C/C=C/c3ccccc3)CC2)cc1 | 10.5%
COc1cc2c(cc1OC)-c1cc(=Nc3c(C)cc(C)cc3C)n(C)c(=O)n1CC2 | -16.3%
C[N+](C)(C)CCOC(=O)CCC(=O)OCC[N+](C)(C)C | 6.57%
CN1CCN(C2=Nc3ccccc3Oc3ccc(Cl)cc32)CC1 | -7.87%
CN(C)C(=O)Oc1ccc[n+](C)c1 | 7.28%
CC(C)COCC(CN(Cc1ccccc1)c1ccccc1)N1CCCC1 (stereo not given) | -2.62%
CN1C(=O)CC[C@H]1c1cccnc1 | 2.91%
CN(C)CCN(Cc1cccs1)c1ccccn1 | 13.9%
COCC(=O)O[C@]1(CCN(C)CCCc2nc3ccccc3[nH]2)CCc2cc(F)ccc2[C@@H]1C(C)C | -2.46%
c1cc(CN2CCCCC2)cc(OCCCNc2nc3ccccc3s2)c1 | 5.41%
Cc1ccc(Cl)c(Nc2ccccc2C(=O)O)c1Cl | -4.44%
CCN1CCC[C@H]1CNC(=O)c1c(O)c(Cl)cc(Cl)c1OC | -3.24%
COC(=O)C1=C(C)NC(C)=C(C(=O)OC(C)(C)CN(C)CCC(c2ccccc2)c2ccccc2)C1c1cccc([N+](=O)[O-])c1 (stereo not given) | 10.3%
Nc1ncn([C@@H]2O[C@H](CO)[C@@H](O)[C@H]2O)c(=O)n1 | -2.97%
Cc1cc(C)c(/C=C2\C(=O)Nc3ccccc32)[nH]1 | 11.4%
Nc1nc(N)c2nc(-c3ccccc3)c(N)nc2n1 | 0.977%
C[C@]12C=CC(=O)C=C1CC[C@H]1[C@@H]3C[C@@H](O)[C@](O)(C(=O)CO)[C@@]3(C)C[C@H](O)[C@@]12F | -0.854%
O=C(O)CCCCCCCC(=O)O | -7.89%
